ChEMBL document CHEMBL3988442, “University of Dundee, Small-Polar-MMV Screening Library” (2021)
Screen size: about 48,000 compounds; about 13,000 (27%) showed an effect of 50% or more. Some of the results follow.

Each molecule was assayed on Wolbachia pipientis (assay: Anti-Wolbachia Cell-Based Screen). Details: 5 µM.
Format: functional
Parameters: scale not given: in the data most compounds retested in dose-response had high values

First: CC(=O)Nn1c(C)cc(CN2CCCN(Cc3ccncc3)CC2)c1C
Second: O=C(Cc1nc(-c2ccncc2)n[nH]1)N1CCOCC1
The “Percent Effect” value of the first is lower: 19.43% for the first, 104.3% for the second.

First: Cc1n[nH]c(=O)c2c(NC(=O)CN3CCOCC3C)oc(C)c12 (stereo unspecified)
Second: Cc1noc(C)c1CNC(=O)N1Cc2ccccc2N(C)CC1C (stereo unspecified)
The “Percent Effect” value of the first is higher: 12.8% for the first, 7.877% for the second.

Going from `CNC(=O)[C@@H]1C[C@H](N)CN1Cc1cc2cc(OC)ccc2nc1O` to `COc1cccc(OCCc2nc3c(cc2C(N)=O)CCC3)c1`, the “Percent Effect” value rises from 8.618% to 92.52%.

First: O=C(NCc1cc[nH]n1)NCC(O)COc1cccc(F)c1 (stereo unspecified)
Second: C[C@@]1(O)CCN(Cc2cc[nH]n2)C[C@H]1Oc1cccc(F)c1
The “Percent Effect” value of the first is lower: -0.04004% for the first, 94.39% for the second.

Going from `Cn1ccnc1CN1CCN2C[C@H](Oc3cccc(F)c3)C[C@H]2C1.O=C(O)C(F)(F)F.O=C(O)C(F)(F)F` to `Cc1ccc2c(n1)N(CCn1cccn1)CCN(CC1CC1)C2.O=C(O)C(F)(F)F.O=C(O)C(F)(F)F`, the “Percent Effect” value rises from 5.075% to 102.9%.

First: O=C1CC[C@H]2CN(Cc3cccc(F)c3)CC[C@H]2N1CCc1c[nH]cn1
Second: C[C@]1(O)CCN(Cc2c[nH]cn2)C[C@@H]1Oc1cccc(F)c1
The “Percent Effect” value of the first is lower: -2.492% for the first, 125.6% for the second.

Going from `Cc1cc(F)ccc1OC1(C(=O)O)CCN(Cc2c[nH]cn2)CC1` to `O=C(CCNCc1cc(O)c2cc(F)ccc2n1)N1CCCC1`, the “Percent Effect” value rises from -1.435% to 24.8%.

First: c1ccc2sc(N3CCN(c4ncnc5c4CCC5)CC3)nc2c1
Second: Cn1nccc1C1CCN(Cc2csc(-c3ncccn3)n2)CC1
The “Percent Effect” value of the first is lower: -7.695% for the first, 5.984% for the second.

First: CSc1ncc(C(=O)N2CCN(c3ccccc3C)CC2C)cn1 (stereo unspecified)
Second: Cc1ccccc1C1CCN(CCn2cc(-c3nccs3)nn2)C1 (stereo unspecified)
The “Percent Effect” value of the first is lower: -7.257% for the first, -6.567% for the second.

First: O=C(O)C(F)(F)F.O=C(c1cccc(F)c1)N1CC[C@H]2[C@H]1CCN2CC1CCOCC1
Second: O=C(O)C(F)(F)F.O=C(c1ccc(F)cc1)N1CC[C@H]2[C@H]1CCN2CC1CCOCC1
The “Percent Effect” value of the first is higher: -10.34% for the first, -29.44% for the second.

Compared with `Cc1ccc(C(=O)N2CC[C@H]3[C@H]2CCN3CC2CCOCC2)cc1F.O=C(O)C(F)(F)F`, `Cn1cccc1C(=O)N1CC[C@H]2[C@H]1CCN2CC1CCOCC1.O=C(O)C(F)(F)F` is lower in “Percent Effect” value: 1.153% for the first, -12.52% for the second.

Going from `O=C(O)C(F)(F)F.O=C(c1cscn1)N1CC[C@@H]2[C@@H]1CCN2CC1CCOC1` (stereo partly specified) to `O=C(O)C(F)(F)F.O=C(c1cscn1)N1CC[C@@H]2[C@@H]1CCN2CC1CCOCC1`, the “Percent Effect” value falls from 116.3% to 90.26%.

Compared with `CC(C(=O)NCC1(c2c(F)cccc2F)CCCC1)S(C)(=O)=O` (stereo unspecified), `COCCOc1ccc(S(=O)(=O)Nc2cccc(O)c2F)cc1C` is lower in “Percent Effect” value: 26.11% for the first, -10.79% for the second.

Compared with `CCOCC1CN(S(C)(=O)=O)Cc2cnn(C)c21` (stereo unspecified), `CCOCC1CN(S(=O)(=O)C2CC2)Cc2cnn(C)c21` (stereo unspecified) is higher in “Percent Effect” value: -13.89% for the first, -2.389% for the second.

First: CCOCC1CN(C(=O)C2CCOCC2)Cc2cnn(C)c21 (stereo unspecified)
Second: CCOCC1CN(C(=O)N2CCCC2)Cc2cnn(C)c21 (stereo unspecified)
The “Percent Effect” value of the first is lower: 76.58% for the first, 85.37% for the second.

Compared with `CCOCC1CN(CCN2CCCCC2)Cc2cnn(C)c21.O=C(O)C(F)(F)F.O=C(O)C(F)(F)F.O=C(O)C(F)(F)F` (stereo unspecified), `CCCC(=O)N1CCN(CCN(C)C)c2nc(C)ccc2C1.O=C(O)C(F)(F)F.O=C(O)C(F)(F)F` is lower in “Percent Effect” value: 3.922% for the first, -16.06% for the second.

Going from `COCC1CN(C(=O)C2=CCCCC2)Cc2cnn(CC3CC3)c21` (stereo unspecified) to `COCC1CN(C(=O)C2=CCCC2)Cc2cnn(CC3CC3)c21` (stereo unspecified), the “Percent Effect” value falls from 3.854% to -0.9151%.

First: CCOCC1CN(C(=O)C2=CCCC2)Cc2cnn(C)c21 (stereo unspecified)
Second: CN1CCCCC1Cc1nc2c(cc1C(N)=O)CCC2 (stereo unspecified)
The “Percent Effect” value of the first is higher: 94.04% for the first, -3.187% for the second.

Compared with `COCCOc1ccnc(-c2noc([C@@H]3CCCN3C3CCC3)n2)c1`, `O=C(COCc1nc(-c2ccncc2)no1)N1CCCCCC1` is lower in “Percent Effect” value: -11.59% for the first, -13.27% for the second.

First: CC(C)(C)C(=O)NCCC(=O)NS(=O)(=O)c1ccc2c(c1)OCCO2
Second: COCCCNC(=O)Cc1cc(-c2ccc3c(c2)OCO3)on1
The “Percent Effect” value of the first is lower: -7.979% for the first, 2.22% for the second.

First: CCc1nc(NC(=O)N(C)Cc2ccoc2)nn1C
Second: CCOCC(=O)Nc1cc(C)cnc1OC
The “Percent Effect” value of the first is higher: 2.955% for the first, -15.44% for the second.

Compared with `c1ccc(CCCN2CC(n3cccn3)C2)cc1`, `NC(=O)c1cc2c(nc1CCOCc1ccccc1)CCC2` is higher in “Percent Effect” value: 3.552% for the first, 91.73% for the second.

Compared with `CCN(CC)C(=O)[C@@H]1C[C@@H](N)CN1c1nc(N(C)C)nc(C)c1C`, `Cc1ccc(S(=O)(=O)Cc2noc([C@@H]3C[C@@H](O)CN3C)n2)cc1` is lower in “Percent Effect” value: 7.659% for the first, -3.09% for the second.

First: Cc1cc(-c2nccs2)nc(C2CCN(Cc3ccccn3)CC2)n1
Second: Cc1cc(-c2nccs2)nc(C2CCN(Cc3cccs3)CC2)n1
The “Percent Effect” value of the first is lower: 103.9% for the first, 113.5% for the second.

First: Cc1cc(NC2CCN(Cc3ccccn3)CC2)n2nc(C)c(C)c2n1
Second: c1cnc(-c2nc(CN3CCC(c4ccn[nH]4)CC3)cs2)nc1
The “Percent Effect” value of the first is higher: 3.019% for the first, -2.472% for the second.

Going from `Oc1cc(-c2nccs2)nc(C2CCN(Cc3cccs3)CC2)n1` to `O=C(COCc1nc(-c2ccncc2)no1)N1CCCC1`, the “Percent Effect” value falls from 87.73% to -11.18%.

Going from `CSc1nccc(N2CCCC(c3nccn3C(C)C)C2)n1` (stereo unspecified) to `OCc1ccc(-c2nccn2CCc2nc3c(s2)CCCC3)o1`, the “Percent Effect” value falls from 6.418% to -5.43%.

Going from `COCC(=O)N1CCN(CCn2cccn2)c2nc(C)ccc2C1.O=C(O)C(F)(F)F` to `Cc1ccc2c(n1)N(CCn1cccn1)CCN(C(=O)CC1CC1)C2.O=C(O)C(F)(F)F`, the “Percent Effect” value falls from 116.6% to 5.383%.

First: COCCN1CCN(C(=O)N2CCCC2)Cc2ccc(C)nc21.O=C(O)C(F)(F)F
Second: COCCN1CCN(C(=O)NC2CC2)Cc2ccc(C)nc21.O=C(O)C(F)(F)F
The “Percent Effect” value of the first is higher: 6.866% for the first, -6.778% for the second.

First: Cc1ccc2c(n1)N(CCn1cccn1)CCN(C1CCOCC1)C2.O=C(O)C(F)(F)F.O=C(O)C(F)(F)F
Second: Cc1ccc2c(n1)N(Cc1csc(C)n1)CCN(C1CCOC1)C2.O=C(O)C(F)(F)F.O=C(O)C(F)(F)F (stereo unspecified)
The “Percent Effect” value of the first is higher: 93.94% for the first, 9.97% for the second.

Going from `Cc1ccc2c(n1)N(CCn1cccn1)CCN(S(C)(=O)=O)C2.O=C(O)C(F)(F)F` to `CCS(=O)(=O)N1CCN(CCn2cccn2)c2nc(C)ccc2C1.O=C(O)C(F)(F)F`, the “Percent Effect” value rises from 91.26% to 99.61%.

Compared with `Cc1ccc2c(n1)N(CC(C)C)CCN(C(=O)Cc1ccccn1)C2.O=C(O)C(F)(F)F.O=C(O)C(F)(F)F`, `COCCN1CCN(Cc2c(C)noc2C)Cc2ccc(C)nc21.O=C(O)C(F)(F)F.O=C(O)C(F)(F)F` is lower in “Percent Effect” value: 1.939% for the first, -3.796% for the second.

Going from `Cn1nc(Cn2cccn2)c2c1CN(C1CCOCC1)C2.O=C(O)C(F)(F)F` to `Cn1cc(CN2C[C@@H]3COC[C@]3(C(=O)NCc3ccccn3)C2)cn1.O=C(O)C(F)(F)F.O=C(O)C(F)(F)F`, the “Percent Effect” value falls from 2.859% to -3.108%.

Going from `Cc1ccc(CNC(CN2CCN(C)CC2)c2ccccc2)cc1` (stereo unspecified) to `O=S(=O)(NCc1ccccc1)NCc1nc(-c2ccncc2)n[nH]1`, the “Percent Effect” value falls from 3.62% to -34.55%.

First: O=S(=O)(NCCc1nc(-c2cccnc2)n[nH]1)NCc1ccccc1
Second: O=C(NCc1ccccc1)NCc1nc(-c2ccncc2)n[nH]1
The “Percent Effect” value of the first is lower: -41.46% for the first, 100.9% for the second.

Compared with `O=C(Cc1nc(-c2ccncc2)n[nH]1)NCCCN1CCOCC1`, `COCCCNC(=O)Cc1nc(-c2ccncc2)n[nH]1` is lower in “Percent Effect” value: 108.4% for the first, 100.9% for the second.

First: COCCCC(=O)Nc1[nH]nc(-c2ccncc2)c1C
Second: COc1cccc(OCCc2cncc(C(N)=O)c2)c1
The “Percent Effect” value of the first is higher: 2.915% for the first, -19.41% for the second.

Compared with `O=C(NCCCN1CCOCC1)c1cc(-c2ccc3c(c2)CCO3)n[nH]1`, `NC(=O)c1cc2c(nc1-c1ccc3c(c1)CCO3)CCC2` is higher in “Percent Effect” value: -1.634% for the first, 1.16% for the second.

First: CN1CCC2(CC1)CN(C)C(=O)C[C@@H]2C(F)(F)F
Second: Cc1ncsc1CN1C[C@@H]2COC[C@]2(C(=O)NCc2cccnc2)C1.O=C(O)C(F)(F)F.O=C(O)C(F)(F)F
The “Percent Effect” value of the first is lower: -12.83% for the first, 4.251% for the second.

Compared with `Cc1occc1CNC(=O)Nc1ccc2nc(N3CCOCC3)oc2c1`, `Cc1cc(CN(C)C(=O)C(c2cccnc2)N2CCOCC2)n[nH]1` (stereo unspecified) is higher in “Percent Effect” value: -9.739% for the first, -3.091% for the second.

Compared with `Cc1ccn(CC(=O)N2CC[C@@H](c3ccc4ccccc4c3)[C@H](O)C2)n1`, `CC(C)C(C)(C#N)NC(=O)Cn1nnc(-c2cc3ccccc3o2)n1` (stereo unspecified) is lower in “Percent Effect” value: 0.6829% for the first, -0.9006% for the second.

Compared with `NC(=O)c1cc2c(nc1-c1ccc3c(c1)OCCO3)CCC2`, `NC(=O)c1cc2c(nc1CCOc1ccc(F)cc1)CCC2` is higher in “Percent Effect” value: -8.871% for the first, 109.9% for the second.

First: NC(=O)c1cc2c(nc1CC1CCCCO1)CCC2 (stereo unspecified)
Second: COc1nc2c(cc1C(=O)NCCCc1nnc(N)s1)CCC2
The “Percent Effect” value of the first is lower: -20.91% for the first, 10.88% for the second.

First: CC(C#N)CNC(=O)Nc1ccc(Br)cc1 (stereo unspecified)
Second: O=C(NCc1ccccn1)[C@]12COC[C@H]1CN(Cc1ccccc1F)C2.O=C(O)C(F)(F)F.O=C(O)C(F)(F)F
The “Percent Effect” value of the first is lower: -11.38% for the first, 103.6% for the second.

Going from `O=C(NCCc1cccs1)[C@]12COC[C@H]1CN(Cc1ccccn1)C2.O=C(O)C(F)(F)F.O=C(O)C(F)(F)F` to `Cc1ncsc1CN1C[C@@H]2COC[C@]2(C(=O)NCc2ccccn2)C1.O=C(O)C(F)(F)F.O=C(O)C(F)(F)F`, the “Percent Effect” value rises from -75.28% to -14.61%.

`O=C(NCc1ccccn1)[C@]12COC[C@H]1CN(Cc1cccnc1)C2.O=C(O)C(F)(F)F.O=C(O)C(F)(F)F.O=C(O)C(F)(F)F` was tested, and the “Percent Effect” value was 99.25%.
